Source: PubChem
Shown are actives, neighbours in structure and some others; about 3.5% of the full set was active somewhere.
TEAD-YAP block: TEAD-YAP interaction inhibition | HEK-TIYL cells, TEAD-Gal4/YAP UAS-luciferase luminescence | inhibition, % at 9.12 µM | AID 1259422 | 640,000 compounds, 1.4% hits; in the data active = inhibition above about 32%;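 also: 0% = median of test compound wells and 100% = reference inhibitor wells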
GPR151 activ: activates the human receptor GPR151 | PathHunter beta-arrestin GPR151 cells, luminescence | activation, % at 11.2 µM | 650,000 compounds, 1% hits; in the data active = activation above about 4.9%;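 also: 0% = median of compound wells and 100% = cells with positive control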
MITF primary: blocks human microphthalmia-associated transcription factor. O75030. AlphaScreen MITF homodimerization, bead proximity signal. inhibition, % at 2.6 µM. 650,000 compounds, 0.91% hits. AID 1259374; in the data active = inhibition above about 50%;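 also: 0% = vehicle wells with protein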
FBW7 activator: activators of human E3 ligase FBW7 | AlphaScreen FBW7–phospho-cyclin E peptide binding, activator screen | normalized activity (activation), % at 26.1 µM | 650,000 compounds, 0.13% hits | AID 1259310; in the data active = normalized activity above about 1.9%;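 also: purified mutant Fbw7 with reduced substrate affinity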
GPR151 conf act: confirmation of human GPR151 activators; AID 1508609; GPR151 PathHunter beta-arrestin cells, luminescence, 90 min; % of EA-reagent control over plate median; shares compounds with GPR151 activ; activation, % at 11.2 µM; 6,700 tested, under 10 active;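 active = mean percent activation across replicates above the confirmation screen cutoff of 4.91%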
GPR119 ag: GPR119 activation, counter-screen for GPR151 activators | shares compounds with GPR151 activ | GPR119 PathHunter beta-arrestin cells, luminescence, 90 min; 0 = compound-well median, 100 = enzyme-acceptor control | activation, % at 11.2 µM | 6,700 compounds, 0.3% hits;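 active = mean percent activation in the counterscreen above 29.09%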;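 also: counterscreen on off-target GPR119 to flag nonselective hits from the GPR151 activator screen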
Target sequence (Q8TDV5 whole entry, looked up): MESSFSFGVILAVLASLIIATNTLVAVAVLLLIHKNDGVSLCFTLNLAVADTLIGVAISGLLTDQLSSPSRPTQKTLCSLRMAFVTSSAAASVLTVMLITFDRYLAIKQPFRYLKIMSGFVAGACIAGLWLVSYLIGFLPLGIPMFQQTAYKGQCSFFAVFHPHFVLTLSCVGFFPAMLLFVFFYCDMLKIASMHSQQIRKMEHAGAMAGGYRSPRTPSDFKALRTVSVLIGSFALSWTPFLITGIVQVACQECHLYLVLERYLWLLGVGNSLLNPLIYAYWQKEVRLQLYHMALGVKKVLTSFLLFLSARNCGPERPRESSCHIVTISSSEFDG
Active calls of the source: *; nt = no result shown; ! = a repeat was not active.

SMILES	TEAD-YAP block	GPR151 activ	MITF primary	FBW7 activator	GPR151 conf act	GPR119 ag
O=C(CSc1nnc(Cc2cccs2)n1CCc1ccccc1)Nc1nccs1	-4	1	-11	0	nt	nt
O=S(=O)(c1cccs1)N1CCN(c2cc(N3CCOCC3)ncn2)CC1	1	0	2	0	nt	nt
CCOC(=O)C1CCN(c2c(NCCN3CCOCC3)c(=O)c2=O)CC1	1	6.3*	10	0	-1	-18
COc1cc(Nc2nc(NCc3cccnc3)nc3c2ncn3CCN2CCCC2=O)cc(OC)c1OC	-4	5.0*	-4	0	0	-7
CC(C)Oc1ccc(C(=O)NCCC(=O)O)cc1	-13	1	16	0	nt	nt
Cc1cc(C(=O)COC(=O)c2cccc(S(=O)(=O)N(C)C)c2)c(C)n1CC1CCCO1 (stereo not drawn)	-23	-1	22	0	nt	nt
O=C(N/C(=C/c1ccc(Cl)cc1)C(=O)N1CCOCC1)c1ccccc1Br	12	6.3*	10	0	-1	-13
CCOc1ccc(S(=O)(=O)N(CC(=O)Nc2ccccc2C(F)(F)F)c2ccccc2)cc1	-1	-2	-3	0	nt	nt
Cc1nn(C)c(C)c1-c1nc(NCCCN2CCCC2=O)c2ncn(C3CCCCC3)c2n1	-15	5.8*	-11	0	-1	-8
CCN(CC)CCOc1ccc2c(c1)C(=O)c1cc(OCCN(CC)CC)ccc1-2	50*	15*	8	0	-1	-3
CCOC(=O)c1c(-c2ccc(C)cc2)csc1NC(=O)CC	12	5.1*	-18	0	-1	-13
CC(C)Cc1ccc2c(n1)sc1c(N)ncnc12	-62	0	5	0	nt	nt
COc1cccc(C=O)c1OC(=O)c1ccc2ccccc2c1	-17	1	19	1	nt	nt
O=C(Nc1cccc(N2CCC(NCc3cccc(-n4cccn4)c3)CC2)c1)C1CC1	10	-1	-2	0	nt	nt
CC1(C)NC(=O)N(c2ccc([N+](=O)[O-])c(C(F)(F)F)c2)C1=O	1	5.5*!	-14	0	1	-3
N#Cc1cc(-c2nc(Nc3ccc(N4CCOCC4)cc3)ncc2F)cc(N2CCOCC2)c1	4	-1	-2	0	nt	nt
CCC(C)(C)NC(=O)c1ccc2c(c1)N(CC(=O)OCc1ccccc1)C(=O)C(C)(C)O2	0	0	15	0	nt	nt
CC1CCN(c2nc(N3CCOCC3)nc(N3CCOCC3)n2)CC1	8	8.9*	8	0	0	-2
CCOc1ccccc1NC(=O)c1cccs1	-6	0	-8	0	nt	nt
Cc1cnc(Nc2ccncc2)nc1NCCOc1ccccc1	2	-2	2	1	nt	nt
COc1ccc(CNC2CCCN(c3nc(C)c4ccc(C)cc4n3)CC2)cc1 (stereo not drawn)	8	-2	2	1	nt	nt
COc1ccc(CCn2c(=O)[nH]c3cc(C(=O)NCc4ccco4)ccc3c2=O)cc1OC	3	6.1*	9	0	0	-4
CC(C)c1nnc(NC(=O)c2ccccc2O)s1	-48	-1	3	0	nt	nt
O=C1N(C2CCCC2)C[C@@H]2C[C@@H](c3cccn3-c3nccs3)N3CCC[C@@]123	4	6.4*	6	0	1	5
O=C(c1cccc(F)c1F)N1CCCCCC1	9	4.9*	8	1	0	-5
SMILES	TEAD-YAP block	GPR151 activ	MITF primary	FBW7 activator	GPR151 conf act	GPR119 ag
CCCCN(CC)C(=O)/C=C/c1cc(OC)c(OC)c(OC)c1	-3	5.0*	-7	0	0	-6
O=c1cc(Nc2ccc3c(c2)OCO3)[nH]c(=O)n1-c1ccc(Br)cc1	4	22*	9	0	0	4
C=CCNC(=O)CSc1ccc(NC(C)=O)cc1	-1	0	7	0	nt	nt
COC(=O)C1=C(C)N=c2s/c(=C\c3c(F)cccc3Cl)c(=O)n2C1c1ccccc1 (stereo not drawn)	14	5.3*	-3	0	0	6
CCOC(=O)C1CCCN(CCC(=O)Nc2cc(OC)cc(OC)c2)C1 (stereo not drawn)	6	-2	6	0	nt	nt
COc1ccc(/C=C(\C#N)c2nc3ccccc3s2)c(OC)c1	1	2	1	0	nt	nt
COc1ccccc1CNC(=O)COc1ccc(Br)cc1Cl	2	12*	11	0	-1	-10
CCOC(=O)c1ccc(N2C(=O)c3ccccc3NC2c2ccc(OCC)cc2)cc1 (stereo not drawn)	-48	-1	-4	0	nt	nt
Cc1cccc(C)c1NC(=O)C(=O)NCCc1ccc(F)cc1	-6	6.4*	-7	0	0	-5
O=C1CCCN1CCCNc1nc(NCCN2CCOCC2)c2ncn(CCN3CCCC3=O)c2n1	-9	6.4*	2	0	0	-11
COc1ccc(N=CC2=C(O)c3ccccc3C2=O)cc1OC	11	-2	10	0	nt	nt
O=C(CN1CC(=O)N2CCCC2C1=O)NCc1cccc(Cl)c1 (stereo not drawn)	-8	10*	-3	0	-1	-10
O=C(CCc1nnc(C2(c3ccc(Cl)cc3)CCC2)o1)NCc1cccnc1	-1	4.9*	4	0	-1	-9
CCSCCOC(=O)C1=C(C)NC2=C(C(=O)CCC2)C1c1cc([N+](=O)[O-])ccc1Cl (stereo not drawn)	-1	1	-7	0	nt	nt
COc1ccccc1NC(=O)C1=C(C)NC(SCC(=O)c2ccc(F)cc2)=C(C#N)C1c1ccco1 (stereo not drawn)	-16	-1	3	1	nt	nt
COc1cccc(-n2c(SCC(=O)Nc3ccc(C)cc3)nc3n[nH]c(C)c3c2=N)c1	6	3	11	0	nt	nt
CCC1(CCC(=O)NCC2(c3ccccc3)CCOCC2)CCC(=O)N1 (stereo not drawn)	-8	9.5*	-4	0	0	-1
CCOC(=O)C1(Cc2ccc(Cl)cc2)CCN(CC)CC1	-4	0	11	0	nt	nt
O=C1NC(N2CCOCC2)=N/C1=C/c1ccc2c(c1)OCO2	-15	9.4*	5	0	0	6
CCNc1nc(NCC)nc(Nn2c(=S)[nH]c3sc4c(c3c2=O)CCCC4)n1	3	1	14	0	nt	nt
CNC(=O)c1ncccc1Nc1cc(Nc2ccc3c(c2)CC(=O)N3)ncc1C(F)(F)F	7	0	0	1	nt	nt
NC(=O)/C(=C\c1ccco1)NC(=O)c1ccccc1Br	0	6.6*	11	0	2	3
CCOC(=O)C(NC(=O)/C(=C\c1ccc(Br)cc1)NC(=O)c1ccccc1)C(C)O (stereo not drawn)	-2	0	-6	0	nt	nt
CC(c1ccccc1)N1C(=O)C2C(C(=O)Nc3ccc(Cl)cc3)C3C=CC2(O3)C1C(=O)NC1CCCCC1 (stereo not drawn)	4	5.2*	-1	0	0	1
COc1ccc(C(=O)Nc2ccc3sc(C)nc3c2)cc1	-23	-1	9	0	nt	nt
O=C(N/N=C/c1ccccc1O)c1ccccn1	-55	-1	-39	0	nt	nt
